This is a sample that favours compounds with a hit; in the whole collection about 2.3% have one here.
POLK inh: qHTS for Inhibitors of Polymerase Kappa. purified Pol kappa, fluorescent DNA synthesis assay, 10 min. Potency, µM (top dose mostly 107 µM), for inactives: at the highest dose activity, negative = inhibition, usual class: inhibitors. hit rate 0.53% among 400,000. DNA polymerase kappa (Homo sapiens), Q9UBT6; further: on the % scale 0 is the no-effect control and ±100 the full control effect
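Inhibition of 10 nM Pol kappa is measured by a fluorescent read-out at 0 and 10 min following addition of 50 nM substrate (final), with a 15-min room-temperature compound preincubation.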
Pol eta inh: qHTS for Inhibitors of Polymerase Eta; recombinant Pol eta, fluorescent DNA replication assay; AID 588591, 2011; Potency, µM (series often up to 114 µM), inactives show at the top dose activity change, negative = inhibition, most hits filed as inhibitors; hit rate 1.2% among 390,000; further: on the % scale 0 is the no-effect control and ±100 the full control effect
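Pol eta at 10 nM preincubated with compounds 15 min at room temperature; reaction started with fluorescent substrate (50 nM final) and read kinetically at 0 and 10 min.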
POLB inh: qHTS Assay for Inhibitors of DNA Polymerase Beta; Potency, µM (series often up to 114 µM), for inactives: top-dose activity change, negative = inhibition, hits mostly inhibitors; P06746; Pol beta primer extension/strand displacement, fluorescence kinetic; AID 485314, 2010; hit rate 1.3% among 340,000; further: on the % scale 0 is the no-effect control and ±100 the full control effect
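Pol beta (10 nM) and compounds were preincubated 15 min at room temperature, then 50 nM substrate (final) started primer extension/strand displacement. Reads were taken at 0 and 10 min; concentration-response data were fitted to a four-parameter Hill equation.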
WRN inhibitor: qHTS for Inhibitors of WRN Helicase; hit rate 0.46% among 360,000; Potency, µM (highest dose often 114 µM), for the others: top-dose activity change, negative = inhibition, most hits filed as inhibitors; WRN helicase unwinding, fluorescent forked duplex, kinetic; Bifunctional 3'-5' exonuclease/ATP-dependent helicase WRN (Homo sapiens), Q14191; further: on the % scale 0 is the no-effect control and ±100 the full control effect; nearly all actives have a fitted effect of over 55% in size
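Primary qHTS, 1536-well format. 20 nM WRN + compound, 15 min RT; start with 100 nM forked fluorophore/quencher duplex, 2 mM ATP (final); kinetic read ex 525/em 598 nm.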
POLI inh: qHTS for Inhibitors of Polymerase Iota. Pol iota fluorescent replication assay, 10 min. AID 588590, 2011. hit rate 1% among 390,000. DNA polymerase iota (Homo sapiens), Q9UNA4. Potency, µM (highest dose often 115 µM), without a hit: top-dose activity, negative = inhibition, hits mostly inhibitors
Target sequence (Q9UNA4 whole entry, looked up): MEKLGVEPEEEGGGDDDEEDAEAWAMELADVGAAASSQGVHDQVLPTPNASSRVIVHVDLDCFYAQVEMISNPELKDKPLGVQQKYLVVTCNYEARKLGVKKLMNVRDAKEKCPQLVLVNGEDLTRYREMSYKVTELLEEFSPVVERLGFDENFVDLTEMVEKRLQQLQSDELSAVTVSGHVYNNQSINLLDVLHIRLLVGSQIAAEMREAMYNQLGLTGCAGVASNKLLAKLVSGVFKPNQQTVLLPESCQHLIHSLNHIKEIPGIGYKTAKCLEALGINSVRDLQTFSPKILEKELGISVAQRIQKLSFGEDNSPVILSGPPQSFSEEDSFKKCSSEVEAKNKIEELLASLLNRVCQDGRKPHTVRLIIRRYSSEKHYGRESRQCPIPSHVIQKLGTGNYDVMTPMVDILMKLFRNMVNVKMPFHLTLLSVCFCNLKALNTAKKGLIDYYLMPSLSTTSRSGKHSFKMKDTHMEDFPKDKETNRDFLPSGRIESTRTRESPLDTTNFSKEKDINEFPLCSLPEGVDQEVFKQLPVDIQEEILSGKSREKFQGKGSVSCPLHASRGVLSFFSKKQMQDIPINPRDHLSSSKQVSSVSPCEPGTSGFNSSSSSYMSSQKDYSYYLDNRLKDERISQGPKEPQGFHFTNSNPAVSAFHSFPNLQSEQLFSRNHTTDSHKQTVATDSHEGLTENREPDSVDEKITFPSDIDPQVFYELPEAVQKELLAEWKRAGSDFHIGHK
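Fluorescent replication assay read twice, at 0 min and 10 min after adding 50 nM (final) substrate. Enzyme (10 nM) and compounds were first incubated 15 min at room temperature; enzyme-free buffer wells were negative controls.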
* marks the source's active call; other numbers are inactive results; ? = inconclusive; . = not tested or not shown; [ ] = remark or other dose. The call rests on the fitted dose curve; in most records, active means well fitted curve in the direction sought with a large enough effect; inconclusive means small, poorly fitted or top-dose-only effect, or another doubt; inactive means no such curve, though single readings can be large; an effect the other way counts as inactive or inconclusive. Potency means the concentration at half of the fitted maximal effect.

SMILES | POLK inh | Pol eta inh | POLB inh | WRN inhibitor | POLI inh
O=C(C[N+]12CN3CN(CN(C3)C1)C2)c1ccc(O)c(O)c1 | 3.2µM* | . | . | . | 10µM*
CCCn1nc([N+](=O)[O-])c(C(C#N)c2nc3ccccc3o2)c(Cl)c1=O (stereo unspecified) | -3% | 22µM* | -29% | ? | ?
Cc1c(C(=O)NNC(=O)c2csc(N3CCOCC3)n2)oc2ccc(Br)cc12 | . | 25µM* | . | -6% | .
O=C(N/N=C/C(Br)=C/c1ccccc1)c1ccncc1 | -9% | 4% | -5% | -15% | -1%
CCOC(=O)c1ccc(NC(=O)CCCn2nc(C)c3sc4ccccc4c3c2=O)cc1 | -20% | -13% | -1% | . | 10%
CN(C)c1ccc(N=Nc2ccc(/C=C/c3ccnc4ccccc34)cc2)cc1 | -20% | . | . | . | ?
CCN(c1ccc(OC)cc1)S(=O)(=O)c1nnc(NC(=O)COc2ccc(C)cc2)s1 | -16% | -2% | 7.9µM* | -5% | -6%
O=c1oc(-c2ccccc2)nc2sc3c(c12)CCC3 | 79µM* | ? | 11µM* | -16%[11.6 µM] | ?
CC(=O)N(C)C1=C(O)c2ccccc2C(=O)C1=O | -15% | -4% | -1% | -5% | 28µM*
CC(C)=CCc1c(O)ccc2c1OC(c1ccc(O)c(O)c1)CC2=O (stereo unspecified) | -14% | -15% | ? | -7% | -30%
Cn1c2ccccc2c(=O)c2ccc(C#CC3(N)CCCCC3)cc21 | ? | -10% | 35µM* | 40% | ?
CCOc1ccc(-n2cc(-c3ccccc3)c3c(N4CCN(c5ccccc5OC)CC4)ncnc32)cc1 | -13%[60.1 µM] | -15% | -2% | . | 17%
CN(C)c1ccc(/C=C/C=C2/SC(=S)N(c3ccccc3)C2=O)cc1 | -4% | 0% | 37% | ? | ?
COc1ccc(CCNC(=O)CCCn2nc(C)c3sc4ccccc4c3c2=O)c(OC)c1 | -21% | -5% | -18% | . | ?
Cc1ccc(-n2c(SCC(=O)NCc3ccco3)nnc2-c2cccnc2)cc1 | -10% | -13% | -4% | 7% | -1%
O=C(O)CCc1cccc2ccccc12 | 9% | . | . | . | 34%
CCn1c(SCC(=O)NCc2ccco2)nnc1-c1ccc(N(C)C)cc1 | -15% | . | . | . | 3%
Cc1ccc(C)n1-c1ccc(C(=O)O)cc1 | . | . | 3.2µM* | . | .
CCOc1ccc(CCNC(=O)c2ccc(C)c(-n3cnc4cccnc43)c2)cc1 | 3% | -8% | 31% | . | 18%
CCCNC(=O)c1nnsc1S(=O)c1ccc(Cl)cc1 (stereo unspecified) | -11% | 2% | -3% | 20µM* | 49%
O=C(CSc1nc2ccsc2c(=O)n1Cc1ccccc1)NCc1ccco1 | -2% | -11% | 6% | -3% | 42%
CCOC(=O)c1cnn(-c2nc(SC)nc3sc4c(c23)CCC4)c1N | -15% | ? | 10µM* | -8% | ?
CCCCn1c(N)c(-c2nc3ccccc3o2)c2c([N+](=O)[O-])nn(CC)c(=O)c21 | -3% | 3.5µM* | 14% | -4% | -21%
COc1cc2[nH]c3c(=O)n(CCN4CCCCC4)cnc3c2cc1OC | 22µM* | -2% | -16% | -7%[57.1 µM] | 1%
Cc1ccc2c(C)nc(Nc3nc(CSc4nnc(C)s4)cc(=O)[nH]3)nc2c1 | 14% | 29% | 253% | 14% | 38%
SMILES | POLK inh | Pol eta inh | POLB inh | WRN inhibitor | POLI inh
CC(=O)c1ccc(-n2c(CCC(=O)O)ccc2-c2cccs2)cc1 | -17% | ? | ? | -8% | ?
C=CCn1c(COc2ccc(F)cc2)nnc1SCC(=O)NC(=O)NCc1ccco1 | ? | ? | 25µM* | -21%[57.1 µM] | 50µM*
COc1ccc(/C=C/C(=O)O)cc1S(=O)(=O)N1CCC(C)CC1 | -27% | 79µM* | 3% | 2%[11.6 µM] | -6%
O=C(Nc1ccc2oc(-c3cc(Br)ccc3Cl)nc2c1)c1cc2ccccc2o1 | -3% | ? | 2.8µM* | . | 53%
O=C(COc1ccccc1C(=O)Nc1ccccc1)NCCCCc1ccccc1 | -2% | . | . | . | -27%
Cc1nnc(N/N=C/c2cccc(C(F)(F)F)c2)n1N | -13% | -16% | 3% | -6%[11.6 µM] | 13µM*
CC(C)c1cc(-c2nc(-c3ccc(Cl)cc3)no2)n[nH]1 | 17% | -7% | 3% | . | -5%
Cc1c(C(=O)NNC(=O)c2csc(N3CCOCC3)n2)oc2ccccc12 | 1% | ? | . | -4% | ?
C=C(C(=O)O)c1ccc2ccccc2c1 | ? | . | . | . | 79µM*
C[n+]1ccc(/C=C/c2ccc(C=S)cc2)c2ccccc21 | -23% | . | . | . | 89µM*
Cn1c(=O)c(NCCc2ccccc2)c2c3c(cccc31)C(=O)c1ccccc1-2 | ? | ? | 14µM* | 40µM* | ?
CCOC(=O)c1ccc(NC(=O)COc2cc3oc(=O)c(CC(C)O)c(C)c3cc2Cl)cc1 (stereo unspecified) | -15% | 1% | ? | 0% | ?
CN(C)c1ccc(-c2cc(O)c3ncccc3c2)cc1 | -7% | -10% | . | . | -18%
O=C(/C=C/c1ccccc1)/C=C/c1ccccc1 | -11% | 18µM* | 24% | ? | ?
O=c1c2ccccc2nc(/C=C/c2ccc([N+](=O)[O-])o2)n1CCCO | 1% | 16µM* | ? | -7% | -28%
COc1ccc(Br)cc1CNc1ccc(O)cc1 | -11% | 7% | 3% | -12%[57.1 µM] | 2.8µM*
O=C1/C(=N\S(=O)(=O)c2cccs2)C([n+]2ccccc2)=C([O-])c2ccccc21 | 11% | 32µM* | ? | -3%[11.6 µM] | 30%
CCOC(=O)c1sc(NC(=O)C2CC=CCC2C(=O)O)nc1C (stereo unspecified) | -6% | 79µM* | 45µM* | -16%[57.1 µM] | ?
CC1=C(C(=O)Nc2ccccc2)C(c2ccccn2)n2ncnc2N1 (stereo unspecified) | -7% | -17% | 41% | -3% | 40%
S=C(NCCCc1cnc[nH]1)NCCCN(Cc1ccc(Cl)cc1)c1cc(-c2ccccc2)ccn1 | -19% | . | . | . | ?
CCOC(=O)c1c(-c2ccc(C)cc2)csc1NC(=O)/C(C#N)=C/c1ccc(O)c(OC)c1 | -32% | 28µM* | 5% | -35% | ?
CCOc1ccc(-c2nc3scc(-c4cccs4)c3c(=O)[nH]2)cc1 | -1% | -10% | -22% | -4% | 13%
CC(C)(C)n1ncc2c(=O)n(Cc3ccc(Cl)cc3F)cnc21 | -9% | . | . | . | -14%
C[C@H](CCC(=O)O)C1CC[C@H]2C3CC[C@@H]4C[C@H](O)CC[C@]4(C)C3C[C@H](O)[C@]12C (stereo partly specified) | 6%[19.4 µM] | . | . | . | .
CN(CC(=O)Nc1ccccc1Cl)C(=O)c1cccc(-n2cccc2)c1 | -13% | -7% | . | -1% | -8%
COc1ccccc1C(=O)Nc1ncc2c(n1)CC(c1ccco1)CC2=O (stereo unspecified) | -34% | -16% | 40µM* | -6%[11.6 µM] | 56µM*

Source: PubChem (National Center for Advancing Translational Sciences (NCATS))
